Screening data: PubChem, National Center for Advancing Translational Sciences (NCATS)
This is a sample that favours compounds with a hit; in the whole collection about 1.9% have one here.
TDP43 rescue: qHTS of TDP-43 Inhibitors; TDP-43 expressing yeast growth rescue, BacTiter-Glo, 24 h; Potency, µM (highest dose often 46.1 µM), hits mostly activators; 410,000 tested, 1.8% active; note: nearly all actives have a fitted effect of over 50% in size
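Yeast expressing TDP-43 (pregrown in raffinose, seeded at OD600=0.02 in galactose medium) exposed to compounds 24 hr at 30 deg C. Growth read by BacTiter-Glo luminescence; rescue of toxicity appears as increased signal.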
PTHR1 ag: qHTS for PTHR1 Agonists: Primary Screen; Parathyroid hormone/parathyroid hormone-related peptide receptor (Homo sapiens), Q03431; HEK293 GP2 PTHR1 cells, GloSensor cAMP luminescence, 1 h; Potency, µM (doses to about 115 µM), usual class: activators; 410,000 tested, 0.075% active; note: nearly all actives have a fitted effect of over 55% in size
Target sequence (Q03431 whole entry, looked up): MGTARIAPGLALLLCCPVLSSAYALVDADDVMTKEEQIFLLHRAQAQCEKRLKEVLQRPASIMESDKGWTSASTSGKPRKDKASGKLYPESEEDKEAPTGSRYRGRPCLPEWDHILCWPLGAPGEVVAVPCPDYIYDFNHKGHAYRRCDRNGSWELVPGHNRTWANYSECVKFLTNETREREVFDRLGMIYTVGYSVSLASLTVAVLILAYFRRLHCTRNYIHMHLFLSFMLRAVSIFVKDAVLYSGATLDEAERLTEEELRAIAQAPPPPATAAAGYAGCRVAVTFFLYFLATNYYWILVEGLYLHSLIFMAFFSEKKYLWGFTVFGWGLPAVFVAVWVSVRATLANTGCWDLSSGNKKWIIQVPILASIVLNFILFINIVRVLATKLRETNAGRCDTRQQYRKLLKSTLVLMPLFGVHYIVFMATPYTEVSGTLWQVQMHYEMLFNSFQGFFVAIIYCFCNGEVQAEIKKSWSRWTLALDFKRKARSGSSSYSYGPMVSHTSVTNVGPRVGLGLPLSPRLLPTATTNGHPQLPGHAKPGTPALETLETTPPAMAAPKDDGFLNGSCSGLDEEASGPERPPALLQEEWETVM
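HEK-293-derived GP2 cells expressing PTHR1 and a GloSensor cAMP reporter, 3,000/well, plated overnight, given luciferin plus IBMX (each 0.5 mM as added) for 1 h at 37 °C, then compound for 1 h at 37 °C. Luminescence was read after 15 min at room temperature.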
LDHA block: qHTS assay for inhibitors of human lactate dehydrogenase; L-lactate dehydrogenase A chain (Homo sapiens), P00338; 480,000 tested, 0.15% active; purified LDHA, NADH/diaphorase-resazurin fluorescence; hits give low values; activity change, % (values are at about 110 or 230 µM); AID 1347041, 2019; in the data active = activity change below about -30%; inconclusive = mostly about -25% to -30%
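Human LDH5 at 2 nM final in Tris HCl pH 7.4 with 0.06 mM NADH and 0.2 mM pyruvate, reacted 5 minutes at room temperature. Remaining NADH coupled via diaphorase/resazurin; resorufin fluorescence read at 0 and 20 minutes, normalized to enzyme-free and DMSO wells.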
FUS suppressor: qHTS for Suppressors of FUS Proteinopathy: Primary screen using FUS-linked yeast assay | S. cerevisiae FUS-expressing, growth rescue, OD600, 24 h | Potency, µM (top dose mostly 76.6 µM), usual class: activators | 390,000 tested, 0.24% active; note: nearly all actives have a fitted effect of over 55% in size
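Yeast expressing FUS under galactose induction, OD 0.005 in 2% galactose medium; compounds in a dilution series, 24 h at 30C. Growth rescue by absorbance at 600 nm; CP55940 positive control, DMSO negative.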
Abeta rescue: qHTS for compounds that reverse cellular toxicity of Amyloid beta (A-beta) peptide in yeast: Primary Screen. yeast expressing A-beta42, growth rescue, OD600, 48 h; response scale: 0% DMSO, 100% iron-clioquinol control. Potency, µM (doses to about 46.1 µM), usual class: activators. 410,000 tested, 0.063% active. AID 1347071, 2019; note: nearly all actives have a fitted effect of over 55% in size
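Yeast A-beta toxicity model in growth medium with pinned compounds, 48 h at 30 C; growth read as absorbance at 600 nm. Normalized to FeCl3/clioquinol equimolar mix (positive) and DMSO (negative).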
aSyn yeast inh: qHTS of alpha-syn Inhibitors; Yeast expressing alpha-synuclein, growth rescue, BacTiter-Glo, 24 h; Potency, µM (highest dose often 46.1 µM), usual class: activators; 370,000 tested, 0.14% active; AID 652106, 2013; note: nearly all actives have a fitted effect of over 65% in size
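Galactose-induced alpha-syn yeast (OD600=0.02, raffinose-pregrown) + pinned cpd, 24 hr, 30 deg C; growth by BacTiter-Glo luminescence. Growth restoration scores as activation.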
Hits are given with their value; 0 = inactive; ? = inconclusive; - = not tested or not shown; ! = a repeat was not active; [ ] = dose if it differs, or a comment. Unless noted, calls come from the whole dose curve; as a rule, active = well fitted curve in the direction sought with a large enough effect; inconclusive = small, poorly fitted or top-dose-only effect, or another doubt; inactive = no such curve, though single readings can be large; an effect the other way counts as inactive or inconclusive.

SMILES | TDP43 rescue | PTHR1 ag | LDHA block | FUS suppressor | Abeta rescue | aSyn yeast inh
CN(Cc1cccs1)C(=O)Cn1c(=O)c2c(ncn2C2CCCC2)n(Cc2ccccc2)c1=O | - | - | 0 | - | - | -
CC(C)c1cc(C(C)C)c(S(=O)(=O)NCC(=O)N2CCN(c3ncccn3)CC2)c(C(C)C)c1 | - | - | - | 0 | - | -
Cc1cccc(N2CCN(C(=O)c3nn(C)c4c3CSc3ccccc3-4)CC2C)c1 (stereo not given) | 0 | 0 | 0 | 0 | 0 | -
COc1ccc2c(CC(=O)NNC(=O)c3ccc(C)cc3)coc2c1 | 0 | 0 | 0 | 0 | 0 | 0
CCOC(=O)CS(=O)(=O)c1nc(-c2ccccc2)cc(C(F)(F)F)n1 | 22.4µM | 0 | 0 | 0 | 0 | 0
COc1ccc(CNc2oc(COc3cccc(C)c3)nc2C#N)cc1 | 22µM | 0 | 0 | 0 | 0 | -
Cc1cccc(CCNC(=O)c2cnc3c(C)cccn3c2=O)c1 | 28µM | 0 | 0 | 0 | 0 | -
Cc1cccc(-c2nc(CCNC(=O)c3ccccc3Br)cs2)c1 | 12.6µM | 0 | 0 | 0 | 0 | -
COC(=O)C(C)Oc1ccc(-c2nccc(-c3cccs3)n2)cc1 (stereo not given) | 0 | 0 | 0 | 0 | 0[9.22 µM] | 0
COc1ccc(NC(=O)CN(C)C(=O)c2cn(-c3ccccc3)nc2-c2ccc(OC)cc2)cc1 | 0 | 0 | 0 | ? | 0 | 0
N/C(=N\OC(=O)c1ccc([N+](=O)[O-])cc1)c1ccc(Br)cc1 | 0 | 0 | 0 | 0 | 0 | 0
O=C(N/N=C/c1cc(Br)c(Br)o1)c1cc2ccccc2o1 | 0 | 0 | -43.6 | 0 | 0 | 0
Cc1ccc(-c2cc(C(=O)N(C)C)c3ccccc3n2)c(C)c1 | - | - | 0 | - | - | -
CC(Oc1ccccc1Cl)C(=O)N1CCCN(C)CC1 (stereo not given) | 0 | 0 | 0 | 0 | 0 | 0
Cc1ccc(C)c(NS(=O)(=O)c2ccc(-c3cnc(C4CC4)o3)cc2)c1 | 31.6µM | 0 | 0 | ? | - | ?
COC(=O)Nc1ccc2ccccc2c1 | - | - | 0 | - | - | -
CC(=O)Nc1ccc2nc(-c3cccc(C)c3)oc2c1 | - | - | 0 | - | - | -
Clc1ccc2nc(-c3ccncc3)cc(-c3ccccc3)c2c1 | 0 | 0 | 0 | 0 | 0 | 0
O=C1C(Cl)=C(Nc2ccccc2O)C(=O)N1c1ccccc1 | 35µM | 0 | 0 | 0 | 0 | 0
CCOc1ccc(N2C(=O)CS(=O)(=O)C23C(=O)N(Cc2cccc(C)c2)c2ccccc23)cc1 (stereo not given) | - | - | 0 | - | - | -
Cc1cc(O)c2c(CN3CCN(CCO)CC3)cc(=O)oc2c1 | - | - | 0 | - | - | -
CC1CCN(c2cc(C#N)c(C#N)cc2[N+](=O)[O-])CC1 | 0 | 0 | 0 | 0 | 0 | 0
c1ccc(Oc2ccc(-c3ccn[nH]3)cc2)cc1 | 14.1µM | 0 | 0 | 0 | 0 | 0
N/C(Cc1cccc2ccccc12)=N\OC(=O)c1ccccc1F | 22µM | 0 | 0 | - | 0 | 0
O=[N+]([O-])c1cccc(-c2c(-c3ccccc3)ncc3cc(F)ccc23)c1 | 28.2µM | 0 | 0 | 0 | 0 | 0
SMILES | TDP43 rescue | PTHR1 ag | LDHA block | FUS suppressor | Abeta rescue | aSyn yeast inh
COc1ccc(NC(=O)CCS(=O)(=O)c2ccccc2Cl)cc1S(=O)(=O)Nc1ccc(Cl)cc1 | 0 | 0 | 0 | 32µM | 0 | 0
Cc1ccccc1N1CCN(S(=O)(=O)c2ccccc2)CC1 | 13µM | 0 | 0 | 0 | 0 | 0
COC(=O)Nc1ccc(C(=O)OC(C)C)cc1 | - | - | 0 | - | - | -
CCc1ccccc1NCC(=O)Nc1ccc(C#N)cc1 | - | - | 0 | - | - | -
CC(C)(C)Nc1nc(Cl)nc(Nc2ccccc2)n1 | 28µM | 0 | 0 | 0 | 0 | 0
Cc1ccc(-c2cnc(-c3c(N)sc4c3CCCC4)s2)cc1 | - | - | 0 | - | - | -
COc1ccc(CNc2cc(-c3ccc(OC)cc3)nc3nncn23)cc1 | 14µM | 0 | 0 | 0 | 0 | -
O=C(c1nc(-c2cccnc2)no1)N1CCN(c2ccc(F)cc2)CC1 | - | - | -32.9 | - | - | -
CNc1nnc(SCc2nnc(-c3ccccc3Br)o2)s1 | - | - | 0 | - | - | -
CC(C)C(=O)Nc1ccc(Cl)c(C(N)=O)c1 | - | - | 0 | - | - | -
S=C(c1ccccc1)N1CCN(c2ccccc2)CC1 | 0 | 0 | 0 | 0 | 0 | 0
CCOC(=O)c1cccc(NS(=O)(=O)c2cc(-c3cnc(C4CC4)o3)ccc2C)c1 | 20µM | 0 | 0 | 0 | 0 | -
Oc1ccc(Oc2ncc(Cl)cc2Cl)cc1 | 8.91µM | 0 | 0 | - | 0 | 0
CCc1ccc(Nc2nc(N)nc(CSc3nc4ccccc4s3)n2)cc1 | 25µM! | 0 | 0 | 0 | ? | 0
Cc1nn2c(-c3ccco3)nnc2c2ccccc12 | 8.91µM | 0 | 0 | 0 | 0 | -
CC1CC(C)(C)N(C(=O)NC2CCCCC2)c2ccccc21 (stereo not given) | 14µM | 0 | 0 | - | 0 | 0
O=[N+]([O-])c1ccc2[nH]nc(-c3ccccc3)c2c1 | 5.6µM | 0 | 0 | - | 0 | 0
O=C(NC(c1cccnc1)C(F)(F)F)c1cc(COc2ccc3c(c2)CCCC3)on1 (stereo not given) | 20µM | 0 | 0 | 0 | 0 | 0
CN(CC(=O)Nc1c(Cl)cccc1Cl)C(=O)C1CCN(C(=O)c2ccc(Cl)cc2)CC1 | - | - | 0 | - | - | -
O=C(Nc1ccc(-c2ccccc2)cc1)c1ccccc1C(F)(F)F | - | - | 0 | - | - | -
CN1C(=O)COc2ccc(NC(=O)C(=O)NC3CC(C)(C)NC(C)(C)C3)cc21 | - | - | 0 | - | - | -
N#Cc1cn(Cc2cccc(Cl)c2)c2ccccc12 | 15.8µM | 0 | 0 | - | 0 | 0
CS/C(N)=N/C(=S)Nc1cccc(Cl)c1 | ? | 0 | 0 | 0 | 13µM | 0
CCCCNc1c(-c2ccc(SC(C)CC)cc2)nc2cnccn12 (stereo not given) | 0 | 0 | 0 | 10µM | 0 | 0
O=S(=O)(Nc1ccccc1)c1ccc(-c2cnc(C3CC3)o2)cc1 | 35.5µM | 0 | 0 | 0 | 0 | 0
Cc1ccc(-c2cc(C(=O)NCC(=O)N(C)C)c3ccccc3n2)cc1 | - | - | 0 | - | - | -
O=C(c1cccs1)N1CCN(Cc2ccncc2)CC1 | 0 | 0 | -33 | 0 | 0 | 0
